An excerpt weighted towards active compounds, which were near 2.8% of everything screened.
POLH inh: DNA polymerase eta (human) inhibition. recombinant Pol eta, fluorescent DNA replication assay. Potency, µM (top dose mostly 114 µM), inactives show at the top dose activity change, negative = inhibition, most hits filed as inhibitors. hit rate 1.2% among 390,000. AID 588591; note: potency is the fitted concentration of half-maximal effect; % is set by controls: 0 for no effect and ±100 for the full control effect
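Fluorescent replication assay: 50 nM final substrate added after a 15 min room-temperature compound preincubation with 10 nM enzyme. Signal taken at 0 min and again at 10 min.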
Pol kappa inh: DNA polymerase kappa (human) inhibition | Potency, µM (series often up to 107 µM), inactives show top-dose activity, negative = inhibition, most hits filed as inhibitors | hit rate 0.53% among 400,000 | Q9UBT6 | purified Pol kappa, fluorescent DNA synthesis assay, 10 min | AID 588579; note: potency is the fitted concentration of half-maximal effect; % is set by controls: 0 for no effect and ±100 for the full control effect
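First, compounds were pin-transferred onto 10 nM Pol kappa. After 15 min at room temperature, substrate was added to 50 nM final. Fluorescence was then measured kinetically at 0 and 10 min.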
Pol beta inh: inhibitors of human DNA polymerase beta. P06746. Pol beta primer extension/strand displacement, fluorescence kinetic. Potency, µM (series often up to 114 µM), for the others: top-dose activity change, negative = inhibition, usual class: inhibitors. hit rate 1.3% among 340,000. AID 485314; note: potency is the fitted concentration of half-maximal effect; % is set by controls: 0 for no effect and ±100 for the full control effect
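Homogeneous kinetic assay of primer extension and strand displacement by 10 nM Pol beta, preincubated 15 min at room temperature with compound before 50 nM substrate (final) was added. Read at 0 and 10 min; four-parameter Hill fit.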
POLI inh: blocks human DNA polymerase iota activity. AID 588590. Q9UNA4. Pol iota fluorescent replication assay, 10 min. hit rate 1% among 390,000. Potency, µM (series often up to 115 µM), without a hit: top-dose activity, negative = inhibition, most hits filed as inhibitors; note: potency is the fitted concentration of half-maximal effect
Target sequence (Q9UNA4 whole entry, looked up): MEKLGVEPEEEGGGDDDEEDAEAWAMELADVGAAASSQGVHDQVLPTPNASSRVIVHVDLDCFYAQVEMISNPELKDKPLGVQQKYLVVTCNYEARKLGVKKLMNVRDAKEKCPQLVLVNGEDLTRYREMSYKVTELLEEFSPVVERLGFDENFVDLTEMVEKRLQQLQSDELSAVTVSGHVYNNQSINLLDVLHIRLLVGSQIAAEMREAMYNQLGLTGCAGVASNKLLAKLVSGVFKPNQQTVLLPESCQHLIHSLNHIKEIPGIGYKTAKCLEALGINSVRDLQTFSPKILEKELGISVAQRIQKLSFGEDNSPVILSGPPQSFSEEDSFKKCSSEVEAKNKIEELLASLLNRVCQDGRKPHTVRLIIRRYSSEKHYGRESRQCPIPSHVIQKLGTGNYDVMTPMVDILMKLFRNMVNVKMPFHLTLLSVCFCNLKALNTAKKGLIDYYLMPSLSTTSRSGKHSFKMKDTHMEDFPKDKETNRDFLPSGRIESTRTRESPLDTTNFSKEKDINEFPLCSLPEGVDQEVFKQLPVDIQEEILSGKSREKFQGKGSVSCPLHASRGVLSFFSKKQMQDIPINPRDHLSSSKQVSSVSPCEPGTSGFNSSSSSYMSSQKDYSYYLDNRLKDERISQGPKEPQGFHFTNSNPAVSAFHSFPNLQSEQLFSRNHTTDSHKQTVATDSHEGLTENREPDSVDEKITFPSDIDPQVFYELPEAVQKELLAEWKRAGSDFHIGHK
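Pol iota at 10 nM preincubated 15 min with compounds at room temperature; reaction started with fluorescent substrate, 50 nM final. Fluorescence read kinetically at 0 and 10 min; buffer-only wells as negative control.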
PI5P4Ka inh: PI5P4K alpha (human) kinase inhibition. P48426. PI5P4Kalpha enzyme, ADP-Glo luminescence, 60 min; hits give low values. max response, %. hit rate 1.2% among 330,000. AID 652105; active = max response of -50% or lower; inconclusive = between -30% and -50%; inactive = -30% or higher; note: value at the top dose of about 77 µM; % is set by controls: 0 for no effect and ±100 for the full control effect
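Reactions run in 0.038 M HEPES pH 7.4, 0.28 mM EGTA, 0.1% CHAPS and 5% DMSO, with PI5P4Kalpha, substrate, compound and 5 microM ATP final, one hour at room temperature. Readout is ADP-Glo luminescence.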
FEN1 inhibitor: human FEN1 inhibition | Recombinant FEN1 flap cleavage, fluorescence, 15 min | AID 588795 | hit rate 0.35% among 390,000 | Potency, µM (titrated, usually from 114 µM), for the others: top-dose activity change, negative = inhibition, hits mostly inhibitors | P39748; note: potency is the fitted concentration of half-maximal effect; % is set by controls: 0 for no effect and ±100 for the full control effect; nearly all actives have a fitted effect of over 65% in size
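FEN1 at 10 nM, compound pretreatment for 15 min (room temperature), 50 nM final substrate to initiate; endpoint reads at 0 and 15 min; DMSO-only plates used as vehicle background.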
Active calls of the source: *; [ ] = dose if it differs, or a comment. Unless noted, calls come from the whole dose curve; as a rule, active = well fitted curve in the direction sought with a large enough effect; inconclusive = small, poorly fitted or top-dose-only effect, or another doubt; inactive = no such curve, though single readings can be large; an effect the other way counts as inactive or inconclusive.

`Cc1[nH]c(=O)sc1C(=O)NCc1ccc([N+](=O)[O-])cc1` gave PI5P4Ka inh 2.
`CCOc1ccccc1NC(=O)N(Cc1ccc(C)o1)C1CCN(C(C)=O)CC1` gave POLH inh -16%, Pol kappa inh -2%, Pol beta inh 7%, POLI inh 12% and FEN1 inhibitor -3%.
For C/C=C\C=C/C(=O)Nc1cccc(C2=NOC3(C2)C[C@@H](C(N)=O)N(C(=O)/C=C/C=C\C)C3)c1 (stereo partly specified) the results were POLH inh 7.9µM*, Pol kappa inh 20µM*, Pol beta inh 6.3µM*, POLI inh 10µM*, PI5P4Ka inh -94* and FEN1 inhibitor 50µM*.
Screening Fc1ccc(-c2cc3ncc4c(n3n2)-c2cc(Cl)ccc2OC4)cc1 returned POLH inh -3%, Pol kappa inh 5%, Pol beta inh 9%, POLI inh 9% and FEN1 inhibitor 7%.
`Cc1ccc2c(c1)c1ccc3c(c1n2C)C(=O)C=CC3=O` gave POLH inh -17%, Pol kappa inh -19%, Pol beta inh 1%, POLI inh inconclusive, PI5P4Ka inh -74* and FEN1 inhibitor -19%.
Cn1c2ccccc2c2ccc3c(c21)C(=O)C=CC3=O was read as POLH inh inconclusive, Pol kappa inh -24%, POLI inh 54%, PI5P4Ka inh -72* and FEN1 inhibitor inconclusive.
For COc1ccc(-c2noc(N3CCC(C(=O)Nc4ccc(C)c(F)c4)CC3)n2)cc1OC the results were POLH inh -5%, Pol kappa inh 8%, Pol beta inh 17%, POLI inh 12% and FEN1 inhibitor -16%.
Cc1cc(=O)[nH]c(/N=C(\N)Nc2cccc3ccccc23)n1 was read as POLH inh inconclusive, Pol kappa inh -4%, Pol beta inh 22µM*, POLI inh inconclusive, PI5P4Ka inh 3 and FEN1 inhibitor -18%.
Screening N#CC1=C(N)Oc2n[nH]c(-c3cccnc3)c2C1c1cc(F)ccc1F (stereo unspecified) returned POLH inh -12%, Pol kappa inh 0%, Pol beta inh 7%, POLI inh 38%, PI5P4Ka inh -54* and FEN1 inhibitor 1%.
CCc1ccc2[nH]c(=O)c(CN(Cc3ccccc3)Cc3nnnn3Cc3ccco3)cc2c1 was read as POLH inh -23%, Pol kappa inh -11%, Pol beta inh 2%, POLI inh inconclusive, PI5P4Ka inh 6 and FEN1 inhibitor -20%.
O=C(NCCCN1CCN(c2ccccc2F)CC1)c1cc2c(Cl)nc3ccccc3c2s1 was read as POLH inh -21%, Pol kappa inh -2%, Pol beta inh -14%, POLI inh 23% and FEN1 inhibitor 7%.
For COc1cc(/C=C2/C(=O)ON=C2c2ccccc2)ccc1O the results were POLH inh -14%, Pol kappa inh 0%, Pol beta inh 6%, POLI inh inconclusive, PI5P4Ka inh inconclusive and FEN1 inhibitor 0%.
Cc1ccccc1NC(=O)Cn1nnc(S(=O)(=O)c2ccc(C(C)(C)C)cc2)c1N was read as POLH inh 1%, Pol kappa inh -32%, Pol beta inh 32µM*, POLI inh inconclusive, PI5P4Ka inh -11 and FEN1 inhibitor -16%.
Cc1nc(NC(N)=S)sc1C(=O)Nc1ccccc1 was read as POLH inh -14%, Pol kappa inh -5%, Pol beta inh 1%, POLI inh 13% and FEN1 inhibitor 5%.
For O=C(NCC1CCCO1)c1ccc(N2CCCCC2)c([N+](=O)[O-])c1 (stereo unspecified) the results were POLH inh -22%, Pol kappa inh -11%, Pol beta inh 1%, POLI inh 20%, PI5P4Ka inh 1 and FEN1 inhibitor 3%.
COc1ccc2c(c1)CCc1c-2nc2ccccc2c1N1CCOCC1 was read as POLH inh -9%, Pol kappa inh -25%, Pol beta inh inconclusive, POLI inh 109%, PI5P4Ka inh -9 and FEN1 inhibitor 50µM*.
Screening COc1ccc(OC)c(NC(=O)c2cc(-c3cc(C)ccc3O)n[nH]2)c1 returned POLH inh -28%, Pol kappa inh -7%, Pol beta inh -28%, POLI inh 25µM*, PI5P4Ka inh 2 and FEN1 inhibitor 16%.
For Cc1ccc(CSCC(=O)N/N=C/c2ccc(OCC(=O)Nc3ccc(C)cc3)cc2)cc1 the results were POLH inh inconclusive, Pol kappa inh -27%, Pol beta inh 10µM*, POLI inh inconclusive, PI5P4Ka inh 10 and FEN1 inhibitor -18%.
NC(Cc1cc(I)c(Oc2ccc(O)c(I)c2)c(I)c1)C(=O)O (stereo unspecified) was read as Pol kappa inh -6%[60.1 µM].
`CC(=O)COc1ccc2c(c1C)O/C(=C\c1ccco1)C2=O` gave POLH inh 22µM*, Pol kappa inh inconclusive, Pol beta inh 45µM*, POLI inh inconclusive, PI5P4Ka inh -12 and FEN1 inhibitor 1%.
For CC1(C)CC(=O)C(C(C2=C(O)CC(C)(C)CC2=O)c2ccc(O)c([N+](=O)[O-])c2)=C(O)C1 the results were POLH inh inconclusive, Pol kappa inh -8%, Pol beta inh -1%, POLI inh inconclusive, PI5P4Ka inh -68* and FEN1 inhibitor 79µM*.
For Cc1cc(C(=O)Cn2ncc(Cl)c(Cl)c2=O)c(C)n1CC(F)(F)F the results were POLH inh 22µM*, Pol kappa inh -31%, Pol beta inh -4%, POLI inh inconclusive, PI5P4Ka inh -56* and FEN1 inhibitor -4%.
COc1ccccc1Cn1c(CNS(=O)(=O)c2cccc([N+](=O)[O-])c2)nc2cccnc21 was read as POLH inh -20%, Pol kappa inh -7%[60.1 µM], Pol beta inh 11%, POLI inh 3% and FEN1 inhibitor 14%.
Screening COc1cccc(/C=C2\SC(=S)N(N3C(=O)CCCC3=O)C2=O)c1 returned POLH inh -21%, Pol kappa inh -5%, Pol beta inh 3%, POLI inh inconclusive, PI5P4Ka inh 5 and FEN1 inhibitor 2%.
`COC(=O)/C=C1\SC(=NC(=O)c2ccc(OC)cc2)NC1=O` gave POLH inh -16%, Pol kappa inh -2%, Pol beta inh 12%, POLI inh 1%, PI5P4Ka inh -1 and FEN1 inhibitor 15%.
For O=C(NCc1cccs1)C1C(=O)Nc2ccccc2C(=O)N1Cc1ccccc1 (stereo unspecified) the results were PI5P4Ka inh 9.
